In PubChem BioAssay (NCATS):
Inconclusive results are not listed. Entries that show only a call come without a potency. Active and inactive are the calls of the source. Unless noted, calls follow the shape of the dose curve; as a rule, active = well fitted curve in the direction sought with a large enough effect; inconclusive = small, poorly fitted or top-dose-only effect, or another doubt; inactive = no such curve, though single readings can be large; an effect the other way counts as inactive or inconclusive.

Molecular target: Cytochrome P450 2C9 (Homo sapiens) (UniProt P11712)
Sequence (P11712 whole entry, looked up): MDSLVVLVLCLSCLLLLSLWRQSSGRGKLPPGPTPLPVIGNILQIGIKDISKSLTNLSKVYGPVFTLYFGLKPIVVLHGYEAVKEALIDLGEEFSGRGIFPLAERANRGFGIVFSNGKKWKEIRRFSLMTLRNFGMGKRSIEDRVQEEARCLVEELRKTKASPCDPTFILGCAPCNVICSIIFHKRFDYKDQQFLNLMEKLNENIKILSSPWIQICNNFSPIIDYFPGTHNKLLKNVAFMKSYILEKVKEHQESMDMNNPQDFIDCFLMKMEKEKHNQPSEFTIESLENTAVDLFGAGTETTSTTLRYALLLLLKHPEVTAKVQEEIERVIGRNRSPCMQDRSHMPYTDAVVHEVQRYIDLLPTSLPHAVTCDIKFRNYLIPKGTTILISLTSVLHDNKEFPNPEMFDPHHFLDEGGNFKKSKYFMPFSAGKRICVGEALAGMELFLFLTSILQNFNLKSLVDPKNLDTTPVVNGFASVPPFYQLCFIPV
Test: Cytochrome P450 family 2 subfamily C member 9 (CYP2C9) small molecule antagonists: luciferase biochemical (cell-free) qHTS assay (AID 1645842; active = well fitted curve in the direction sought with a large enough effect in the repeat runs; an effect the other way counts as inactive or inconclusive; also: nearly all actives have a fitted effect of over 55% in size; also: potency is read from the fitted curve at half-maximal effect)
Conditions: P450-Glo CYP2C9 enzyme assay, luciferin luminescence; series mostly up to 57.4 µM
Method in brief: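 P450-Glo CYP2C9 system: proluciferin substrate with enzyme in mix containing 0.4% BSA, 10 min at room temperature, then NADPH regeneration solution added and incubated 1 h at 37C. Detection reagent stopped reaction; luminescence read after 20 min as RLU.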
For CCOC(=O)[C@H](CCc1ccccc1)N[C@@H](C)C(=O)N1CCC[C@H]1C(=O)O, the Potency was “inactive”. For CCCNC(C)C(=O)Nc1c(C)csc1C(=O)OC (stereo not drawn), the Potency was “inactive”. In the case of C=CCSCC1Nc2cc(Cl)c(S(N)(=O)=O)cc2S(=O)(=O)N1 (stereo not drawn), the Potency is reported as 8.49 µM (active). In the case of Cc1ccc(C(C)C)c(O)c1, the Potency is reported as “inactive”. In the case of CCCCCCCC(=O)OCC(COC(=O)CCCCCCC)OC(=O)CCCCCCC, the Potency is reported as “inactive”. In the case of CN[C@@H]1[C@H](O)[C@H](NC)[C@H]2O[C@@]3(O)C(=O)C[C@@H](C)O[C@H]3O[C@@H]2[C@H]1O, the Potency is reported as “inactive”. With Cc1c(I)c(=O)n(-c2ccccc2)n1C the Potency was “inactive”. For COc1ccccc1OC(=O)Oc1ccccc1OC, the Potency was “inactive”. In the case of Cc1c(Cn2ccnc2)c2ccccc2n1CCC(=O)O, the Potency is reported as 1.95 µM (active). With CC(CN(C)C)C(C)(O)Cc1ccc(Cl)cc1 (stereo not drawn) the Potency was “inactive”. In the case of COc1ccc(-c2cc(=O)c3c(O)cc(O[C@@H]4O[C@H](CO[C@@H]5O[C@@H](C)[C@H](O)[C@@H](O)[C@H]5O)[C@@H](O)[C@H](O)[C@H]4O)cc3o2)cc1O, the Potency is reported as “inactive”. For CCCCCOC(=O)Nc1nc(=O)n([C@@H]2O[C@H](C)[C@@H](O)[C@H]2O)cc1F, the Potency was “inactive”. For CN1CC(=O)NC1=N, the Potency was “inactive”. With C/C(=C(\CCO)SS/C(CCO)=C(\C)N(C=O)Cc1cnc(C)nc1N)N(C=O)Cc1cnc(C)nc1N the Potency was “inactive”.

System: not listed separately
Test: Primary qHTS for inhibitors of nuclear receptor binding SET domain protein 2 (NSD2) in an isogenic RCH-ACV NSD2 p.E1099K mutant (9B) (AID 1645876); also: nearly all actives have a fitted effect of over 70% in size
Conditions: RCH-ACV NSD2 E1099K (9B) viability, CellTiter-Glo, 72 h; series mostly up to 44.9 µM
In the case of O=C(CCBr)N1CCN(C(=O)CCBr)CC1, the Potency is reported as “inactive”. In the case of NC(=O)CCCCC1CCSS1 (stereo not drawn), the Potency is reported as “inactive”. In the case of CCCCCCCCCCC(CO)CCCCCCCC (stereo not drawn), the Potency is reported as “inactive”. In the case of Nc1ccncc1N, the Potency is reported as “inactive”. In the case of CO[C@@]1(NC(=O)C(C(=O)O)c2ccc(O)cc2)C(=O)N2C(C(=O)O)=C(CSc3nnnn3C)CO[C@@H]21 (stereo partly drawn), the Potency is reported as “inactive”. In the case of OCCN1C[C@H](O)[C@@H](O)[C@H](O)[C@H]1CO, the Potency is reported as “inactive”. For O=C(O)COC(=O)Cc1ccccc1Nc1c(Cl)cccc1Cl, the Potency was “inactive”. For C[C@@H]1CCC[C@H](C)N1, the Potency was “inactive”. For CN1CCN(C(=O)C2CCCCC2)CC1, the Potency was “inactive”. With CC(=O)OCC(COC(C)=O)OC(C)=O the Potency was “inactive”. For O=C(/C=C/c1ccccc1)OCc1ccccc1, the Potency was “inactive”. With CC1CC(OC(=O)c2ccccc2O)CC(C)(C)C1 (stereo not drawn) the Potency was “inactive”. With CCCCCCCCCCCCCCCCCCO the Potency was “inactive”. In the case of NS(=O)(=O)c1ccc(C(=O)O)cc1, the Potency is reported as “inactive”. With CC(=O)N[C@@H](Cc1ccc(O)cc1)C(=O)O the Potency was “inactive”. With Cc1ccc(S(=O)(=O)NC(=O)NC2CCCCCCC2)cc1 the Potency was “inactive”. With O=c1[nH]c(=O)c2ccccc2o1 the Potency was “inactive”. For C[C@H]1COc2c(C3(N)CC3)c(F)cc3c(=O)c(C(=O)O)cn1c23, the Potency was “inactive”. In the case of CN1C(=O)CC(c2ccccc2)C1=O (stereo not drawn), the Potency is reported as “inactive”. In the case of O=C(O)c1cc(=O)c2ccccc2o1, the Potency is reported as “inactive”. With Nc1ncnc2c1ncn2[C@@H]1O[C@H](COP(=O)(O)O)[C@@H](O)[C@H]1O the Potency was “inactive”. In the case of CC1CCN(CCCC(=O)c2ccc(F)cc2)CC1, the Potency is reported as “inactive”. For C[N+](C)(C)CC[N+]1(C)Cc2c(Cl)c(Cl)c(Cl)c(Cl)c2C1, the Potency was “inactive”. With CCOC(=O)[C@H](CCc1ccccc1)N[C@@H](C)C(=O)N1CCC[C@H]1C(=O)O the Potency was “inactive”. With CCCNC(C)C(=O)Nc1c(C)csc1C(=O)OC (stereo not drawn) the Potency was “inactive”. In the case of C=CCSCC1Nc2cc(Cl)c(S(N)(=O)=O)cc2S(=O)(=O)N1 (stereo not drawn), the Potency is reported as “inactive”. With Cc1ccc(C(C)C)c(O)c1 the Potency was “inactive”. For CCCCCCCC(=O)OCC(COC(=O)CCCCCCC)OC(=O)CCCCCCC, the Potency was “inactive”. For CN[C@@H]1[C@H](O)[C@H](NC)[C@H]2O[C@@]3(O)C(=O)C[C@@H](C)O[C@H]3O[C@@H]2[C@H]1O, the Potency was “inactive”. In the case of Cc1c(I)c(=O)n(-c2ccccc2)n1C, the Potency is reported as “inactive”. With COc1ccccc1OC(=O)Oc1ccccc1OC the Potency was “inactive”. For Cc1c(Cn2ccnc2)c2ccccc2n1CCC(=O)O, the Potency was “inactive”. With CC(CN(C)C)C(C)(O)Cc1ccc(Cl)cc1 (stereo not drawn) the Potency was “inactive”. For COc1ccc(-c2cc(=O)c3c(O)cc(O[C@@H]4O[C@H](CO[C@@H]5O[C@@H](C)[C@H](O)[C@@H](O)[C@H]5O)[C@@H](O)[C@H](O)[C@H]4O)cc3o2)cc1O, the Potency was “inactive”. In the case of CCCCCOC(=O)Nc1nc(=O)n([C@@H]2O[C@H](C)[C@@H](O)[C@H]2O)cc1F, the Potency is reported as “inactive”. For CN1CC(=O)NC1=N, the Potency was “inactive”. With C/C(=C(\CCO)SS/C(CCO)=C(\C)N(C=O)Cc1cnc(C)nc1N)N(C=O)Cc1cnc(C)nc1N the Potency was “inactive”.

System: not listed separately
Test: Primary qHTS for inhibitors of nuclear receptor binding SET domain protein 2 (NSD2) in an RCH-ACV wild type WT cells (2C) (AID 1645877); also: nearly all actives have a fitted effect of over 70% in size
Conditions: RCH-ACV (leukaemia line) NSD2 WT (2C) viability, CellTiter-Glo, 72 h; series mostly up to 44.9 µM
For O=C(CCBr)N1CCN(C(=O)CCBr)CC1, the Potency was “inactive”. For NC(=O)CCCCC1CCSS1 (stereo not drawn), the Potency was “inactive”. For CCCCCCCCCCC(CO)CCCCCCCC (stereo not drawn), the Potency was “inactive”. With Nc1ccncc1N the Potency was “inactive”. In the case of CO[C@@]1(NC(=O)C(C(=O)O)c2ccc(O)cc2)C(=O)N2C(C(=O)O)=C(CSc3nnnn3C)CO[C@@H]21 (stereo partly drawn), the Potency is reported as “inactive”. In the case of OCCN1C[C@H](O)[C@@H](O)[C@H](O)[C@H]1CO, the Potency is reported as “inactive”. With O=C(O)COC(=O)Cc1ccccc1Nc1c(Cl)cccc1Cl the Potency was “inactive”. In the case of C[C@@H]1CCC[C@H](C)N1, the Potency is reported as “inactive”. In the case of CN1CCN(C(=O)C2CCCCC2)CC1, the Potency is reported as “inactive”. With CC(=O)OCC(COC(C)=O)OC(C)=O the Potency was “inactive”. For O=C(/C=C/c1ccccc1)OCc1ccccc1, the Potency was “inactive”. With CC1CC(OC(=O)c2ccccc2O)CC(C)(C)C1 (stereo not drawn) the Potency was “inactive”. In the case of CCCCCCCCCCCCCCCCCCO, the Potency is reported as “inactive”. For NS(=O)(=O)c1ccc(C(=O)O)cc1, the Potency was “inactive”. In the case of CC(=O)N[C@@H](Cc1ccc(O)cc1)C(=O)O, the Potency is reported as “inactive”. In the case of Cc1ccc(S(=O)(=O)NC(=O)NC2CCCCCCC2)cc1, the Potency is reported as “inactive”. With O=c1[nH]c(=O)c2ccccc2o1 the Potency was “inactive”. With C[C@H]1COc2c(C3(N)CC3)c(F)cc3c(=O)c(C(=O)O)cn1c23 the Potency was “inactive”. For CN1C(=O)CC(c2ccccc2)C1=O (stereo not drawn), the Potency was “inactive”. For O=C(O)c1cc(=O)c2ccccc2o1, the Potency was “inactive”. With Nc1ncnc2c1ncn2[C@@H]1O[C@H](COP(=O)(O)O)[C@@H](O)[C@H]1O the Potency was “inactive”. In the case of CC1CCN(CCCC(=O)c2ccc(F)cc2)CC1, the Potency is reported as “inactive”. For C[N+](C)(C)CC[N+]1(C)Cc2c(Cl)c(Cl)c(Cl)c(Cl)c2C1, the Potency was “inactive”. With CCOC(=O)[C@H](CCc1ccccc1)N[C@@H](C)C(=O)N1CCC[C@H]1C(=O)O the Potency was “inactive”. In the case of CCCNC(C)C(=O)Nc1c(C)csc1C(=O)OC (stereo not drawn), the Potency is reported as “inactive”. In the case of C=CCSCC1Nc2cc(Cl)c(S(N)(=O)=O)cc2S(=O)(=O)N1 (stereo not drawn), the Potency is reported as “inactive”. In the case of Cc1ccc(C(C)C)c(O)c1, the Potency is reported as “inactive”. For CCCCCCCC(=O)OCC(COC(=O)CCCCCCC)OC(=O)CCCCCCC, the Potency was “inactive”. In the case of CN[C@@H]1[C@H](O)[C@H](NC)[C@H]2O[C@@]3(O)C(=O)C[C@@H](C)O[C@H]3O[C@@H]2[C@H]1O, the Potency is reported as “inactive”. In the case of Cc1c(I)c(=O)n(-c2ccccc2)n1C, the Potency is reported as “inactive”. With COc1ccccc1OC(=O)Oc1ccccc1OC the Potency was “inactive”. In the case of Cc1c(Cn2ccnc2)c2ccccc2n1CCC(=O)O, the Potency is reported as “inactive”. In the case of CC(CN(C)C)C(C)(O)Cc1ccc(Cl)cc1 (stereo not drawn), the Potency is reported as “inactive”. With COc1ccc(-c2cc(=O)c3c(O)cc(O[C@@H]4O[C@H](CO[C@@H]5O[C@@H](C)[C@H](O)[C@@H](O)[C@H]5O)[C@@H](O)[C@H](O)[C@H]4O)cc3o2)cc1O the Potency was “inactive”. In the case of CCCCCOC(=O)Nc1nc(=O)n([C@@H]2O[C@H](C)[C@@H](O)[C@H]2O)cc1F, the Potency is reported as “inactive”. With CN1CC(=O)NC1=N the Potency was “inactive”. For C/C(=C(\CCO)SS/C(CCO)=C(\C)N(C=O)Cc1cnc(C)nc1N)N(C=O)Cc1cnc(C)nc1N, the Potency was “inactive”.
